Test results as given in PubChem BioAssay (EPA / NIEHS).
Active and inactive are the calls of the source. Rule for the calls: active = hit-call score of the fitted dose curve at least 0.9, where 1 is the maximum; inactive = score below 0.9.

assay: CCTE_Mundy_HCI_Cortical_NOG_NeuriteLength: CCTE's Neurite Outgrowth Assay in rat cortical cells for Neurite Length, Mundy Lab (AID 2284213);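 for AC50: neurites imaged about 48 to 50 h after chemical exposure began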
Procedure: CCTE_Mundy_HCI_Cortical_NOG is a multiplexed, cell-based-readout assay that uses rat primary cortical cells with measurements taken at 50.33 hours after chemical dosing in a microplate: 96-well plate.CCTE_Mundy_HCI_Cortical_NOG_NeuriteLength is one of four components of the CCTE_Mundy_HCI_Cortical_NOG assay. It measures neurite outgrowth related to the neurite length using High Content Imaging of fluorescently labelled markers.[…] Using a type of morphology reporter, loss -of-signal activity can be used to understand developmental effects.
Exposure starts 2 hours post-plating by adding 10 ul of the working solution to 90 ul of media in the wells for a 1/10 dilution. Forty-eight hours after chemical treatment cells are fixed by direct addition of 100 ul of warm (37C) Dulbecco's phosphate buffered saline (DPBS) fixative solution containing 8% paraformaldehyde, 8% sucrose, and 0.1% of 3 mg/ml Hoechst 33342 into each well. Primary antibodies are prepared by dilution in Immunocytochemical Staining Buffer (ISB), 10X Dulbecco's PBS, 0.1% Saponin, 5% Bovine Serum Albumin, 0.5% NaN3 (Sodium Azide) and betaIII-tubulin (rabbit anti-betaIII-tubulin, 1:800) followed by Alexa Fluor-488 secondary (1:500) to label neuronal cell bodies and neurites. A Cellomics ArrayScan VTi HCS Reader is used for automated image acquisition and analysis of neurite outgrowth.

| SMILES | outcome | AC50 |
| --- | --- | --- |
| CCSC(=O)N1CCCCCC1 | inactive | – |
| COP(=O)(OC)O/C(C)=C/C(=O)N(C)C | inactive | – |
| N#CN=C1SCCN1Cc1ccc(Cl)nc1 | inactive | – |
| COP(=S)(OC)SCn1nnc2ccccc2c1=O | inactive | – |
| CO/N=C(/C1=NOCCO1)c1ccccc1Oc1ncnc(Oc2ccccc2Cl)c1F | – | 2.74 µM (active) |
| CNC(=O)Oc1cccc2ccccc12 | inactive | – |
| C=C(C)CN(CC)c1c([N+](=O)[O-])cc(C(F)(F)F)cc1[N+](=O)[O-] | – | 32.4 µM (active) |
| CC1(C)C(C=C(Cl)Cl)C1C(=O)OC(C#N)c1cccc(Oc2ccccc2)c1 (stereo not drawn) | inactive | – |
| COC(=O)N(C(=O)N1CO[C@@]2(C(=O)OC)Cc3cc(Cl)ccc3C2=N1)c1ccc(OC(F)(F)F)cc1 | inactive | – |
| CS(=O)(=O)c1cc(C(F)(F)F)ccc1C(=O)c1cnoc1C1CC1 | inactive | – |
| CCN(CC)c1nc(C)cc(OP(=S)(OC)OC)n1 | – | 88.7 µM (active) |
| O=C(Nc1ccccc1-c1ccc(Cl)cc1)c1cccnc1Cl | inactive | – |
| CCOP(=O)(OCC)Oc1nc(Cl)c(Cl)cc1Cl | inactive | – |
| CCNC(=O)NC(=O)C(C#N)=NOC | inactive | – |
| CN/C(=N\[N+](=O)[O-])NCc1cnc(Cl)s1 | inactive | – |
| Cc1c(COC(=O)[C@@H]2[C@H](/C=C(\Cl)C(F)(F)F)C2(C)C)cccc1-c1ccccc1 | – | 26.9 µM (active) |
| CC(C)(C)C(=O)C(Oc1ccc(Cl)cc1)n1cncn1 (stereo not drawn) | inactive | – |
| CS(=O)(=O)c1ccc(C(=O)C2C(=O)CCCC2=O)c([N+](=O)[O-])c1 | inactive | – |
